# In PubChem BioAssay AID1159580 (chemical genetic matrix, 2015):
# Hit rate of the full screen: of about 5,500 compounds, about 2,000 (36%) were called active. About 18% were inconclusive and are not listed. The list shows a part of the results. Unmarked numbers belong to inactive results. Rule as the data show it: active = normalized growth mostly below about 0.91 (no sharp cut-off); inconclusive = no clear call, values can overlap the other calls; inactive = mostly above about 0.92.
# Test: chemical genetic growth profiling, strain panel (AID 1159580);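 also: tested at 20 µM; growth read once vehicle control cultures reached saturation at 30 °C; 1 = growth at the plate median or of vehicle wells; lower values mean less growth of the strain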
# Settings: S. cerevisiae deletion strains, growth OD
smiles,measurement,setting,value
O=c1cccc2ccc(O)c(O)c2c1O,normalized growth,"locus YAL021C, strain ccr4, stronger effect = lower value",0.443 (active)
same,normalized growth,"locus YAL026C, strain drs2, stronger effect = lower value",0.791 (active)
same,normalized growth,"locus YAL030W, strain snc1, stronger effect = lower value",0.948
same,normalized growth,"locus YBL061C, strain skt5, stronger effect = lower value",0.901 (active)
same,normalized growth,"locus YBR009C, strain hhf1, stronger effect = lower value",0.822 (active)
same,normalized growth,"locus YBR021W, strain FUR4, stronger effect = lower value",1.02
same,normalized growth,"locus YBR023C, strain chs3, stronger effect = lower value",0.887 (active)
same,normalized growth,"locus YBR171W, strain sec66, stronger effect = lower value",0.928
same,normalized growth,"locus YBR229C, strain ROT2, stronger effect = lower value",0.385 (active)
same,normalized growth,"locus YBR231C, strain swc5, stronger effect = lower value",0.853 (active)
same,normalized growth,"locus YCL011C, strain gbp2, stronger effect = lower value",0.913
same,normalized growth,"locus YCL016C, strain dcc1, stronger effect = lower value",0.938
same,normalized growth,"locus YCL029C, strain bik1, stronger effect = lower value",0.598 (active)
same,normalized growth,"locus YCL061C, strain MRC1, stronger effect = lower value",0.949
same,normalized growth,"locus YCL069W, strain vba3, stronger effect = lower value",0.945
same,normalized growth,"locus YCR088W, strain abp1, stronger effect = lower value",0.961
same,normalized growth,"locus YDL005C, strain med2, stronger effect = lower value",1
same,normalized growth,"locus YDL035C, strain GPR1, stronger effect = lower value",0.117 (active)
same,normalized growth,"locus YDL040C, strain nat1, stronger effect = lower value",1
same,normalized growth,"locus YDL074C, strain BRE1, stronger effect = lower value",0.241 (active)
same,normalized growth,"locus YDL101C, strain DUN1, stronger effect = lower value",0.145 (active)
same,normalized growth,"locus YDL134C, strain PPH21, stronger effect = lower value",0.112 (active)
same,normalized growth,"locus YDL185W, strain tfp1, stronger effect = lower value",0.955
same,normalized growth,"locus YDL192W, strain arf1, stronger effect = lower value",0.579 (active)
same,normalized growth,"locus YDR001C, strain nth1, stronger effect = lower value",0.975
same,normalized growth,"locus YDR069C, strain doa4, stronger effect = lower value",0.625 (active)
same,normalized growth,"locus YDR101C, strain arx1, stronger effect = lower value",0.734 (active)
same,normalized growth,"locus YDR137W, strain rgp1, stronger effect = lower value",0.161 (active)
same,normalized growth,"locus YDR159W, strain sac3, stronger effect = lower value",0.261 (active)
same,normalized growth,"locus YDR162C, strain NBP2, stronger effect = lower value",0.0859 (active)
same,normalized growth,"locus YDR195W, strain ref2",1.06
same,normalized growth,"locus YDR297W, strain sur2, stronger effect = lower value",0.92 (active)
same,normalized growth,"locus YDR318W, strain mcm21, stronger effect = lower value",0.709 (active)
same,normalized growth,"locus YDR334W, strain swr1, stronger effect = lower value",0.885 (active)
same,normalized growth,"locus YDR335W, strain msn5, stronger effect = lower value",0.748 (active)
same,normalized growth,"locus YDR388W, stronger effect = lower value",0.718 (active)
same,normalized growth,"locus YDR392W, strain spt3, stronger effect = lower value",0.715 (active)
same,normalized growth,"locus YDR502C, strain sam2, stronger effect = lower value",0.372 (active)
same,normalized growth,"locus YEL003W, strain gim4, stronger effect = lower value",0.823 (active)
same,normalized growth,"locus YEL037C, strain rad23, stronger effect = lower value",0.938
same,normalized growth,"locus YEL061C, strain CIN8 (second series), stronger effect = lower value",0.922
same,normalized growth,"locus YEL061C, strain CIN8, stronger effect = lower value",0.301 (active)
same,normalized growth,"locus YER015W, strain faa2, stronger effect = lower value",0.816 (active)
same,normalized growth,"locus YER016W, strain bim1, stronger effect = lower value",0.96
same,normalized growth,"locus YER110C, stronger effect = lower value",1.01
same,normalized growth,"locus YER111C, strain swi4, stronger effect = lower value",0.403 (active)
same,normalized growth,"locus YER155C, strain BEM2 (second series), stronger effect = lower value",0.73 (active)
same,normalized growth,"locus YER155C, strain BEM2, stronger effect = lower value",0.652 (active)
same,normalized growth,"locus YER167W, strain BCK2, stronger effect = lower value",0.45 (active)
same,normalized growth,"locus YFR010W, strain ubp6, stronger effect = lower value",0.795 (active)
same,normalized growth,"locus YGL078C, strain dbp3, stronger effect = lower value",1.03
same,normalized growth,"locus YGL086W, strain mad1, stronger effect = lower value",0.365 (active)
same,normalized growth,"locus YGL167C, strain pmr1, stronger effect = lower value",0.955
same,normalized growth,"locus YGL173C, strain kem1, stronger effect = lower value",0.791 (active)
same,normalized growth,"locus YGL227W, strain vid30, stronger effect = lower value",1.01
same,normalized growth,"locus YGL240W, strain doc1, stronger effect = lower value",0.995
same,normalized growth,"locus YGL248W, strain PDE1, stronger effect = lower value",0.185 (active)
same,normalized growth,"locus YGL253W, strain hxk2, stronger effect = lower value",0.875 (active)
same,normalized growth,"locus YGR135W, strain pre9, stronger effect = lower value",0.523 (active)
same,normalized growth,"locus YGR252W, strain gcn5, stronger effect = lower value",0.501 (active)
same,normalized growth,"locus YHR013C, strain ard1, stronger effect = lower value",0.962
same,normalized growth,"locus YHR027C, strain rpn1, stronger effect = lower value",0.841 (active)
same,normalized growth,"locus YHR079C, strain IRE1 (second series), stronger effect = lower value",0.702 (active)
same,normalized growth,"locus YHR094C, strain hxt1, stronger effect = lower value",0.914 (active)
same,normalized growth,"locus YHR129C, strain ARP1, stronger effect = lower value",0.294 (active)
same,normalized growth,"locus YHR142W, strain chs7, stronger effect = lower value",0.762 (active)
same,normalized growth,"locus YHR200W, strain rpn10, stronger effect = lower value",0.626 (active)
same,normalized growth,"locus YIL066C, strain RNR3, stronger effect = lower value",0.104 (active)
same,normalized growth,"locus YIL073C, strain SPO22, stronger effect = lower value",0.134 (active)
same,normalized growth,"locus YIL125W, strain kgd1, stronger effect = lower value",1.01
same,normalized growth,"locus YIR030C, strain dcg1, stronger effect = lower value",0.836 (active)
same,normalized growth,"locus YJL092W, strain hpr5, stronger effect = lower value",0.963
same,normalized growth,"locus YJL095W, strain BCK1 (second series), stronger effect = lower value",0.871 (active)
same,normalized growth,"locus YJL095W, strain BCK1, stronger effect = lower value",0.0994 (active)
same,normalized growth,"locus YJL115W, strain asf1, stronger effect = lower value",0.954
same,normalized growth,"locus YJL129C, strain trk1, stronger effect = lower value",0.562 (active)
same,normalized growth,"locus YJL134W, strain LCB3, stronger effect = lower value",0.477 (active)
same,normalized growth,"locus YJL154C, strain vps35, stronger effect = lower value",0.961
same,normalized growth,"locus YJL164C, strain tpk1, stronger effect = lower value",0.844 (active)
same,normalized growth,"locus YJL166W, strain qcr8, stronger effect = lower value",0.872 (active)
same,normalized growth,"locus YJL168C, strain set2, stronger effect = lower value",0.937
same,normalized growth,"locus YJL187C, strain SWE1 (second series), stronger effect = lower value",0.106 (active)
same,normalized growth,"locus YJL187C, strain SWE1, stronger effect = lower value",0.893 (active)
same,normalized growth,"locus YJR075W, strain HOC1, stronger effect = lower value",0.358 (active)
same,normalized growth,"locus YKL068W, stronger effect = lower value",1.08 [resistant] (active)
same,normalized growth,"locus YKL085W, strain MDH1 (second series), stronger effect = lower value",1.04
same,normalized growth,"locus YKL085W, strain MDH1, stronger effect = lower value",1.04
same,normalized growth,"locus YKL160W, strain elf1, stronger effect = lower value",0.901 (active)
same,normalized growth,"locus YKR001C, strain vps1, stronger effect = lower value",0.453 (active)
same,normalized growth,"locus YKR026C, strain gcn3, stronger effect = lower value",0.965
same,normalized growth,"locus YKR091W, strain srl3, stronger effect = lower value",0.99
same,normalized growth,"locus YLL001W, strain dnm1, stronger effect = lower value",0.917
same,normalized growth,"locus YLL026W, stronger effect = lower value",0.913 (active)
same,normalized growth,"locus YLL041C, strain sdh2, stronger effect = lower value",0.944
same,normalized growth,"locus YLR027C, strain aat2, stronger effect = lower value",0.897 (active)
same,normalized growth,"locus YLR039C, strain RIC1, stronger effect = lower value",0.179 (active)
same,normalized growth,"locus YLR058C, strain SHM2, stronger effect = lower value",0.126 (active)
same,normalized growth,"locus YLR102C, strain apc9, stronger effect = lower value",0.966
same,normalized growth,"locus YLR221C, strain rsa3, stronger effect = lower value",0.854 (active)
same,normalized growth,"locus YLR258W, strain gsy2, stronger effect = lower value",0.903 (active)
same,normalized growth,"locus YLR262C, strain YPT6 (second series), stronger effect = lower value",0.397 (active)
same,normalized growth,"locus YLR268W, strain sec22, stronger effect = lower value",0.285 (active)
same,normalized growth,"locus YLR320W, strain mms22, stronger effect = lower value",0.689 (active)
same,normalized growth,"locus YLR330W, strain CHS5, stronger effect = lower value",0.615 (active)
same,normalized growth,"locus YLR342W, strain FKS1 (second series), stronger effect = lower value",0.183 (active)
same,normalized growth,"locus YLR342W, strain FKS1, stronger effect = lower value",0.893 (active)
same,normalized growth,"locus YLR357W, strain rsc2, stronger effect = lower value",0.857
same,normalized growth,"locus YLR370C, strain arc18, stronger effect = lower value",0.903 (active)
same,normalized growth,"locus YLR371W, strain rom2, stronger effect = lower value",0.651 (active)
same,normalized growth,"locus YLR384C, strain iki3, stronger effect = lower value",0.944
same,normalized growth,"locus YLR418C, strain cdc73, stronger effect = lower value",0.26 (active)
same,normalized growth,"locus YML016C, strain PPZ1, stronger effect = lower value",0.0765 (active)
same,normalized growth,"locus YML032C, strain rad52, stronger effect = lower value",0.785 (active)
same,normalized growth,"locus YML120C, strain ndi1, stronger effect = lower value",0.208 (active)
same,normalized growth,"locus YML124C, strain tub3, stronger effect = lower value",0.742 (active)
same,normalized growth,"locus YMR058W, strain fet3, stronger effect = lower value",0.344 (active)
same,normalized growth,"locus YMR078C, strain ctf18, stronger effect = lower value",0.965
same,normalized growth,"locus YMR125W, strain sto1, stronger effect = lower value",1
same,normalized growth,"locus YMR129W, stronger effect = lower value",0.976
same,normalized growth,"locus YMR205C, strain PFK2, stronger effect = lower value",0.722 (active)
same,normalized growth,"locus YMR223W, strain ubp8, stronger effect = lower value",0.69 (active)
same,normalized growth,"locus YMR231W, strain pep5, stronger effect = lower value",0.463 (active)
same,normalized growth,"locus YMR263W, strain SAP30, stronger effect = lower value",0.481 (active)
same,normalized growth,"locus YMR307W, strain GAS1, stronger effect = lower value",0.34 (active)
same,normalized growth,"locus YNL067W, strain RPL9B, stronger effect = lower value",0.271 (active)
same,normalized growth,"locus YNL071W, strain lat1, stronger effect = lower value",0.87 (active)
same,normalized growth,"locus YNL209W, strain ssb2, stronger effect = lower value",0.722 (active)
same,normalized growth,"locus YNL233W, strain BNI4, stronger effect = lower value",0.419 (active)
same,normalized growth,"locus YNL248C, strain rpa49, stronger effect = lower value",0.912
same,normalized growth,"locus YNL250W, strain rad50, stronger effect = lower value",1.06
same,normalized growth,"locus YNL271C, strain bni1, stronger effect = lower value",0.97
same,normalized growth,"locus YNL298W, strain CLA4, stronger effect = lower value",0.982
same,normalized growth,"locus YNL307C, strain MCK1, stronger effect = lower value",0.799 (active)
same,normalized growth,"locus YNL322C, strain KRE1 (second series), stronger effect = lower value",0.959
same,normalized growth,"locus YNL322C, strain KRE1, stronger effect = lower value",0.105 (active)
same,normalized growth,"locus YNR049C, strain mso1, stronger effect = lower value",0.98
same,normalized growth,"locus YNR052C, strain pop2, stronger effect = lower value",0.328 (active)
same,normalized growth,"locus YOL012C, strain htz1",0.205
same,normalized growth,"locus YOL147C, strain pex11, stronger effect = lower value",0.65 (active)
same,normalized growth,"locus YOR001W, strain rrp6, stronger effect = lower value",0.892
same,normalized growth,"locus YOR061W, strain CKA2, stronger effect = lower value",0.255 (active)
same,normalized growth,"locus YOR069W, strain VPS5, stronger effect = lower value",0.176 (active)
same,normalized growth,"locus YOR070C, strain gyp1, stronger effect = lower value",0.902 (active)
same,normalized growth,"locus YOR080W, strain dia2, stronger effect = lower value",0.973
same,normalized growth,"locus YOR083W, strain WHI5, stronger effect = lower value",0.86 (active)
same,normalized growth,"locus YOR106W, strain vam3, stronger effect = lower value",0.592 (active)
same,normalized growth,"locus YOR136W, strain idh2, stronger effect = lower value",0.712 (active)
same,normalized growth,"locus YOR144C, strain elg1, stronger effect = lower value",0.788 (active)
same,normalized growth,"locus YOR184W, strain ser1, stronger effect = lower value",0.332 (active)
same,normalized growth,"locus YOR265W, strain rbl2, stronger effect = lower value",0.939
same,normalized growth,"locus YOR270C, strain vph1, stronger effect = lower value",0.369 (active)
same,normalized growth,"locus YOR290C, strain snf2, stronger effect = lower value",0.376 (active)
same,normalized growth,"locus YOR316C, strain cot1, stronger effect = lower value",0.881 (active)
same,normalized growth,"locus YPL051W, strain arl3, stronger effect = lower value",0.672 (active)
same,normalized growth,"locus YPL078C, strain atp4, stronger effect = lower value",0.466 (active)
same,normalized growth,"locus YPL106C, strain sse1, stronger effect = lower value",0.815 (active)
same,normalized growth,"locus YPL240C, strain hsp82, stronger effect = lower value",0.972
same,normalized growth,"locus YPR119W, strain clb2, stronger effect = lower value",0.984
same,normalized growth,"locus YPR141C, strain kar3, stronger effect = lower value",1.04
same,normalized growth,"locus YPR163C, strain tif3, stronger effect = lower value",0.764 (active)
same,normalized growth,"locus YPR167C, strain met16, stronger effect = lower value",0.81 (active)
same,normalized growth,"strain wtn01, stronger effect = lower value",0.337 (active)
